Measured values from PubChem BioAssay (Tox21).
Records with an inconclusive call do not appear. The source made the active and inactive calls. Unless noted, calls follow the shape of the dose curve; as a rule, active = well fitted curve in the direction sought with a large enough effect in the repeat runs; inconclusive = weak or mixed curves; inactive = no such curve, though single readings can be large; an effect the other way counts as inactive or inconclusive.

Experiments:
[1] = qHTS assay to identify small molecule agonists of the androgen receptor (AR) signaling pathway in the presence of an antagonist - cell viability counter screen (AID 1259379);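 also: MDA-kb2 human breast cancer cells carrying an MMTV luciferase reporter; series mostly up to about 92 µM; nearly all actives have a fitted effect of over 25% in size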
Procedure, shortened: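 In MDA-kb2 cells (human breast carcinoma, MMTV-luciferase), compounds at 15 concentrations plus 3.0uM nilutamide; 16 hr, 37C, 0% CO2; CellTiter-Fluor fluorescence read for viability.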

[2] = qHTS assay to identify small molecule agonists of the estrogen receptor beta (ER-beta) signaling pathway - cell viability counter screen (AID 1259380); also: nearly all actives have a fitted effect of over 30% in size
Procedure, shortened: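 Viability of ER-beta-UAS-bla HEK293T cells was determined by CellTiter-Glo luminescence following 16 hr treatment with test compounds at 37C.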

[3] = qHTS assay to identify small molecule antagonists of the estrogen receptor beta (ER-beta) signaling pathway - cell viability counter screen (AID 1259382); also: series mostly up to about 92 µM; nearly all actives have a fitted effect of over 55% in size
Procedure, shortened: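 Tox21 10K library tested in qHTS format on ER-beta-bla HEK293T cells stimulated with 1nM E2; 16 hr treatment at 37C. Same-well CellTiter-Glo luminescence served as the cell viability measure.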

[4] = qHTS assay to identify small molecule agonists or antagonists of the thyroid stimulating hormone receptor (TSHR) signaling pathway - wild type cell line counter screen (AID 1259384; calls by dose curve)
Procedure, shortened: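 Wild-type HEK293 cells were plated 18 h at 37 C/5% CO2, pin-dosed with compound plus Ro20-1724 medium, held 30 min at room temperature, then given cAMP-d2 and anti-cAMP-cryptate; fluorescence was read after 1 h. Fifteen concentrations, triplicate.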

[5] = biological target: Thyrotropin receptor (Homo sapiens) (UniProt P16473); assay: qHTS assay to identify small molecule antagonists of the thyroid stimulating hormone receptor (TSHR) signaling pathway (AID 1259385; calls by dose curve; also: nearly all actives have a fitted effect of over 20% in size)
Procedure, shortened: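 TSHR-HEK293 cells were plated and held 18 h at 37C/5% CO2, then given compound plus Ro20-1724 and stimulated with TSH at 1.5 ng/mL final. After 30 min at room temperature, cAMP was detected with cAMP-d2/anti-cAMP-cryptate (1 h) by fluorescence.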

[6] = qHTS assay to identify small molecule agonists of the estrogen receptor alpha (ER-alpha) signaling pathway in the presence of an antagonist - cell viability counter screen (AID 1259386);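 also: series mostly up to about 92 µM; cells exposed to compounds for 22 h at 37 °C before the viability read; nearly all actives have a fitted effect of over 30% in size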
Procedure, shortened: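 Fluorescent CellTiter-Fluor viability signal from VM7Luc4E2 cells, with the reagent added during the final hour of a 22hr compound exposure at 37C in the presence of 10.0nM ICI-182,780.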

[7] = biological target: Progesterone receptor (Homo sapiens) (UniProt P06401); assay: qHTS assay to identify small molecule agonists of the progesterone receptor (PR) signaling pathway (AID 1346784; calls by dose curve; also: nearly all actives have a fitted effect of over 30% in size)
Procedure, shortened: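 Agonist qHTS: compounds pinned onto 3,000 PR-UAS-bla HEK 293T cells per well in charcoal-stripped serum medium, 16hr at 37C, then beta-lactamase activity measured by LiveBLAzer FRET fluorescence after 2 hours at room temperature.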

[8] = biological target: Progesterone receptor (Homo sapiens) (UniProt P06401); assay: qHTS assay to identify small molecule antagonists of the progesterone receptor (PR) signaling pathway (AID 1346795; active = well fitted inhibition curve with a large enough effect in the signal ratio in the repeat runs, not every such curve was filed as active; the % refers to the signal ratio)
Procedure, shortened: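 Antagonist mode with agonist R5020 at 1 nM final and 16 hr incubation at 37C. Reporter was beta-lactamase driven by UAS in HEK293T (PR-UAS-bla), 2% charcoal-stripped serum; signal from LiveBLAzer FRET substrate, 2 hr at room temperature.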

[9] = qHTS assay to identify small molecule antagonists of the progesterone receptor (PR) signaling pathway - cell viability counter screen (AID 1346798); also: series mostly up to about 92 µM; nearly all actives have a fitted effect of over 50% in size
Procedure, shortened: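 Cytotoxicity read as CellTiter-Glo luminescence (30 min, room temperature) in the same wells as the beta-lactamase readout. HEK293T PR-UAS-bla cells in charcoal-stripped 2% FBS received compound and R5020, then 16 h at 37C, 5% CO2.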

[10] = qHTS assay to identify small molecule agonists of the progesterone receptor (PR) signaling pathway - cell viability counter screen (AID 1346799; calls by dose curve; also: nearly all actives have a fitted effect of over 45% in size)
Procedure, shortened: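 Cytotoxicity measured by CellTiter-Glo luminescence (30 min, RT) in the same wells as the PR beta-lactamase agonist read. Those HEK293T cells had 16 h compound treatment at 37 C in 2% charcoal-stripped FBS medium.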

[11] = qHTS assay to identify small molecule antagonists of the TGF-beta/Smad signaling pathway - cell viability counter screen (AID 1346824); also: nearly all actives have a fitted effect of over 50% in size
Procedure, shortened: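 SBE-bla HEK 293T cells were plated overnight at 37 C, then given compounds in DMSO plus TGF-beta1 (added as 0.25 ng/mL solution) for 5 hr. After the bla read, CellTiter-Glo was added to the same wells and luminescence read after 30 min at room temperature.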

[12] = qHTS assay to identify small molecule agonists of the TGF-beta/Smad signaling pathway - cell viability counter screen (AID 1346829); also: top concentration of the series differs between compounds; nearly all actives have a fitted effect of over 45% in size
Procedure, shortened: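 After overnight seating at 37 C and 5% CO2, reporter cells got compounds for 5 hr and FRET substrate for 2 hr; cell viability then came from CellTiter-Glo luminescence.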

[13] = qHTS assay to identify small molecule agonists of the TGF-beta/Smad signaling pathway (AID 1346859; active = well fitted activation curve with a large enough effect in the signal ratio in the repeat runs, not every such curve was filed as active; the % refers to the signal ratio; also: series mostly up to about 77 µM)
Procedure, shortened: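 Fluorescence (ex 405 nm; em 460 and 530 nm) was read 2 h after LiveBLAzer FRET substrate at RT. The preceding compound treatment of overnight-plated SBE-bla HEK293T cells lasted 5 h at 37 C.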

[14] = biological target: Thyrotropin-releasing hormone receptor (Homo sapiens) (UniProt P34981); assay: qHTS assay to identify small molecule antagonists of the thyrotropin-releasing hormone receptor (TRHR) signaling pathway (AID 1346877; active = well fitted inhibition curve with a large enough effect in the repeat runs, not every such curve was filed as active; also: series mostly up to about 51 µM)
Procedure, shortened: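 In this cell-based calcium flux format, HEK293 cells expressing TRHR received test compound for 5 min before the agonist TRH (1 nM final). Dye loading lasted 2 h at 37 °C.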

[15] = biological target: Thyrotropin-releasing hormone receptor (Homo sapiens) (UniProt P34981); assay: qHTS assay to identify small molecule agonists of the thyrotropin-releasing hormone receptor (TRHR) signaling pathway (AID 1346891; calls by dose curve; also: series mostly up to about 58 µM)
Procedure, shortened: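 Agonist-mode intracellular calcium readout: kinetic fluorescence over 3 min at 1 s intervals after compound addition to TRHR-HEK293 cells (18 h seeded, 2 h dye-loaded at 37 C). Fifteen concentrations, triplicates.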

[16] = biological target: Estrogen receptor beta (Homo sapiens) (UniProt Q92731); assay: qHTS assay to identify small molecule agonists of the estrogen receptor beta (ER-beta) signaling pathway (AID 1259377; active = well fitted activation curve with a large enough effect in the signal ratio in the repeat runs, not every such curve was filed as active; the % refers to the signal ratio)
Procedure, shortened: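 Ratiometric beta-lactamase FRET read-out came after 2 h substrate loading at room temperature. It followed 16 h compound treatment at 37C of GripTite HEK293T cells carrying a UAS-bla reporter, plated in 2% charcoal-stripped FBS medium.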

[17] = biological target: Estrogen receptor beta (Homo sapiens) (UniProt Q92731); assay: qHTS assay to identify small molecule antagonists of the estrogen receptor beta (ER-beta) signaling pathway (AID 1259378; active = well fitted inhibition curve with a large enough effect in the signal ratio in the repeat runs, not every such curve was filed as active; the % refers to the signal ratio)
Procedure, shortened: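 ER-beta-UAS-bla HEK293T (GripTite) cells in 2% charcoal-stripped FBS medium were preincubated 6 hr at 37C, dosed with compound, then stimulated with 1 nM E2 (final) for 16 hr; beta-lactamase reporter read by B/G FRET fluorescence after 2 hr substrate loading.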

[18] = biological target: Estrogen receptor (Homo sapiens) (UniProt P03372); assay: qHTS assay to identify small molecule agonists of the estrogen receptor alpha (ER-alpha) signaling pathway in the presence of an antagonist (AID 1259383; calls by dose curve; also: top concentration of the series differs between compounds; nearly all actives have a fitted effect of over 15% in size)
Procedure, shortened: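 In VM7Luc4E2 cells, 4,000 per well, compounds at 15 concentrations were co-incubated 22hr at 37C with 10.0nM final ICI-182,780. Luminescence from the stably transfected 4×ERE-luciferase reporter was recorded 30min after ONE-Glo addition.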

[19] = biological target: Androgen receptor (Homo sapiens) (UniProt P10275); assay: qHTS assay to identify small molecule agonists of the androgen receptor (AR) signaling pathway in the presence of an antagonist (AID 1259381; calls by dose curve; also: nearly all actives have a fitted effect of over 15% in size)
Procedure, shortened: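 Here, 15-concentration compound series were pin-transferred onto MDA-kb2 MMTV-luciferase cells already dosed with nilutamide (3.0uM final). After 16hr at 37C, ONE-Glo was added and luminescence read 30min later at room temperature.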

Measured: Potency

Estrogen receptor beta (Homo sapiens), sequence (Q92731 whole entry, looked up): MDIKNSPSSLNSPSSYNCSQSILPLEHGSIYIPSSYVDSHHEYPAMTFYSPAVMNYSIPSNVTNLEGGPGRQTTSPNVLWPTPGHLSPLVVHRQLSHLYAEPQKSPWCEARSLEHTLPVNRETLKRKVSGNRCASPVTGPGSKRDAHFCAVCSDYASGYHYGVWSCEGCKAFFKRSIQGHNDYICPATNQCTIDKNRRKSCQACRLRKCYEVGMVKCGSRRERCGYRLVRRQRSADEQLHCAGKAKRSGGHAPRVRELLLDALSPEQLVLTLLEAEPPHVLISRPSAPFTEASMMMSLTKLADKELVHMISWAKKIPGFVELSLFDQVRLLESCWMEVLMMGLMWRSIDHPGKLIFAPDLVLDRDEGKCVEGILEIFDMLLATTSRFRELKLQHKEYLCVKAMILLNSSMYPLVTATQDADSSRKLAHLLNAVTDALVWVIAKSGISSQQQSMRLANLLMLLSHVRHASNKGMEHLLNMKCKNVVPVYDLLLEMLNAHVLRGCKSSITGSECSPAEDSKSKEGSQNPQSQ
Androgen receptor (Homo sapiens), sequence (P10275 whole entry, looked up): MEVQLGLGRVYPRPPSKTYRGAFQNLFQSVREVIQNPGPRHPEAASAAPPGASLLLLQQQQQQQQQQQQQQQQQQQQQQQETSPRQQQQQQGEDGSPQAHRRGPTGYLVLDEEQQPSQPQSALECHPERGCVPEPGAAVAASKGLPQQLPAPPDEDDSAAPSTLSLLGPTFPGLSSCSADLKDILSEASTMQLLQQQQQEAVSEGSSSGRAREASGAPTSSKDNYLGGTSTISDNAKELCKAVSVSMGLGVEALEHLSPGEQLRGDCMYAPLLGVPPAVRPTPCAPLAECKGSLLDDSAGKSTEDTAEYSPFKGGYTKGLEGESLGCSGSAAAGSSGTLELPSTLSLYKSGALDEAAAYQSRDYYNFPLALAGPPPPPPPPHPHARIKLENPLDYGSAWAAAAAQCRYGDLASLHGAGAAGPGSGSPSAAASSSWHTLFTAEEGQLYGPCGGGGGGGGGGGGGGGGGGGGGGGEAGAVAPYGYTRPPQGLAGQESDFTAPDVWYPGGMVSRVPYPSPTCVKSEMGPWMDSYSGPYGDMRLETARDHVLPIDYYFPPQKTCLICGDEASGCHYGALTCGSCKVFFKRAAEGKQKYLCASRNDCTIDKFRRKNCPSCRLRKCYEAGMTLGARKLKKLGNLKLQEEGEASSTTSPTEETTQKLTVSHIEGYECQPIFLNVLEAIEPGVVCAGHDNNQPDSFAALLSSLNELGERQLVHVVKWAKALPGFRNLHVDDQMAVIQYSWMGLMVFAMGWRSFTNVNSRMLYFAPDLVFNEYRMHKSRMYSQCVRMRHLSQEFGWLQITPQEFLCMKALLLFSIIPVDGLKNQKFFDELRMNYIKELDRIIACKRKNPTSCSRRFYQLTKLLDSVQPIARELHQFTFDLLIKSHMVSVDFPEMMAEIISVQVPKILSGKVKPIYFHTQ
Thyrotropin-releasing hormone receptor (Homo sapiens), sequence (P34981 whole entry, looked up): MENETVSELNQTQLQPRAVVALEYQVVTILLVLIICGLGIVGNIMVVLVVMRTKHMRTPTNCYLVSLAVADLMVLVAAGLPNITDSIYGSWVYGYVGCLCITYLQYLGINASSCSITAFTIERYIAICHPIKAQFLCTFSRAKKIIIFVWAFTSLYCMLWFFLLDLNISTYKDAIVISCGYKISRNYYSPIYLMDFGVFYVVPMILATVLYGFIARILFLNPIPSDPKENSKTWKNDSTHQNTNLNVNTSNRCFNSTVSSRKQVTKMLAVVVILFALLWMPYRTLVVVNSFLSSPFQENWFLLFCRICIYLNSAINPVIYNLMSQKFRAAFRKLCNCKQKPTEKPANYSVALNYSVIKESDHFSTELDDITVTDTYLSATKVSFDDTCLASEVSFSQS
Progesterone receptor (Homo sapiens), sequence (P06401 whole entry, looked up): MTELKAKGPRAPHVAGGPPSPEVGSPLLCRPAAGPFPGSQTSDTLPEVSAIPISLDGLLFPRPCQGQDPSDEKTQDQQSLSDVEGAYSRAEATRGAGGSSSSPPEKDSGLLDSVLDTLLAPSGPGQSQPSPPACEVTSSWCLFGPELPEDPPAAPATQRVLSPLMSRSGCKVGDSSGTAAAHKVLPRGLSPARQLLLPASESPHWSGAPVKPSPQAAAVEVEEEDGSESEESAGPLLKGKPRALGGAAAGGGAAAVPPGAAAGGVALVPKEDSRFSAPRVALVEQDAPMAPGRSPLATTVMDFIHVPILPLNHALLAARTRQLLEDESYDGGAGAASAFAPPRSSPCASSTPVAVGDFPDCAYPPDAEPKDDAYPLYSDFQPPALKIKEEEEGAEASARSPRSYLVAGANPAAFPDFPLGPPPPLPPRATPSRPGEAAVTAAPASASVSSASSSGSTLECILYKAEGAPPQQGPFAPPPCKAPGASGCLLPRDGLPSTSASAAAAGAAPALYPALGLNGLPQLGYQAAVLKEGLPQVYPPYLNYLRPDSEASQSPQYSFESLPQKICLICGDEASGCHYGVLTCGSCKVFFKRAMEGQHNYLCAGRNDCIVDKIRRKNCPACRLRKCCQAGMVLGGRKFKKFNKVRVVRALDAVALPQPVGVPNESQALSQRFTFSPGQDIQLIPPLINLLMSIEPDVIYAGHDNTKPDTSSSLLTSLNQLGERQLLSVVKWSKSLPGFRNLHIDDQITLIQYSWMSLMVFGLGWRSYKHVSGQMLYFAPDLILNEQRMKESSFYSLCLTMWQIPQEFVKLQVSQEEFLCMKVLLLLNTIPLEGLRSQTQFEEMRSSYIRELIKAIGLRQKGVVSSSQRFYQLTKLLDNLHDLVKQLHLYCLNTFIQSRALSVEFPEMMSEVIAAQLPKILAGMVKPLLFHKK
Estrogen receptor (Homo sapiens), sequence (P03372 whole entry, looked up): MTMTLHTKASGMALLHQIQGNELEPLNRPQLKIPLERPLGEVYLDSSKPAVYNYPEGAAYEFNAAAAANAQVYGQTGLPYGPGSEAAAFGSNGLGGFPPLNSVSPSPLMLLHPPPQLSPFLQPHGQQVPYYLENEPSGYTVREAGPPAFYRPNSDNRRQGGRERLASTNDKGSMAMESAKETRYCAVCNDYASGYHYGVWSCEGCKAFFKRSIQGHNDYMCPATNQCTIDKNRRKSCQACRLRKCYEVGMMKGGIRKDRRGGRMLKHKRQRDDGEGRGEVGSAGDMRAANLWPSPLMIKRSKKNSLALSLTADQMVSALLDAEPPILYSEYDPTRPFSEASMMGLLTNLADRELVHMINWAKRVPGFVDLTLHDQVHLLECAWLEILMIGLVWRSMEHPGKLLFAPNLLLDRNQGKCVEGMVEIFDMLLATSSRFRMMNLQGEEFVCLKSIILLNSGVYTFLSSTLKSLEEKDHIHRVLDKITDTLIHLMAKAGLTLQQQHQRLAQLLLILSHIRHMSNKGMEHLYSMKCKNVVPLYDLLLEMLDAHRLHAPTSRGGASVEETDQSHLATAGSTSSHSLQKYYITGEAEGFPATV
Thyrotropin receptor (Homo sapiens), sequence (P16473 whole entry, looked up): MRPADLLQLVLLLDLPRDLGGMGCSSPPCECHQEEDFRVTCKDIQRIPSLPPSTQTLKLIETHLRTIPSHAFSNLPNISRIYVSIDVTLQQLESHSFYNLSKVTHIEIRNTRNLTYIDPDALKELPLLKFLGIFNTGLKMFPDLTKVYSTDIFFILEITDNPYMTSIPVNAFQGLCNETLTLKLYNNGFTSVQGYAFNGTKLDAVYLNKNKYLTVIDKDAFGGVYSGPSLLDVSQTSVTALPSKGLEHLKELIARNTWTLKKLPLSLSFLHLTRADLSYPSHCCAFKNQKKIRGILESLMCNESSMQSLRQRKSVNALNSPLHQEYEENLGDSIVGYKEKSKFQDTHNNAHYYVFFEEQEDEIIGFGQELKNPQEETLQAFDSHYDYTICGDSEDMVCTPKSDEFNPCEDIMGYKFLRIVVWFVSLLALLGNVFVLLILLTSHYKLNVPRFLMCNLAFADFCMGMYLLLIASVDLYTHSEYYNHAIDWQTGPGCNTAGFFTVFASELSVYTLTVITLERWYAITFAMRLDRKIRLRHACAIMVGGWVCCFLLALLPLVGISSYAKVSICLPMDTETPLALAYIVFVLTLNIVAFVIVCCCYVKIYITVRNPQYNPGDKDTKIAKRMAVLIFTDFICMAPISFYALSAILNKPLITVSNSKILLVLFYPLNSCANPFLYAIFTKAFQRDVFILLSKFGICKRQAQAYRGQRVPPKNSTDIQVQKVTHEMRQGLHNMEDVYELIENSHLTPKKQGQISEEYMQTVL

OCCc1ccccc1
inactive: [1] | [2] | [3] | [4] | [5] | [6] | [7] | [8] | [9] | [10] | [11] | [12] | [13] | [14] | [15]

CCCCCCCCCCCCCCCC(=O)O
inactive: [16] | [17] | [1] | [4] | [5] | [6] | [7] | [8] | [9] | [10] | [11] | [12] | [13] | [14] | [15]

Cn1c(=O)c2[nH]cnc2n(C)c1=O
inactive: [1] | [18] | [4] | [5] | [6] | [7] | [8] | [9] | [10] | [11] | [12] | [13] | [14] | [15]

NC(=O)NC1NC(=O)NC1=O (configuration not stated)
inactive: [1] | [3] | [4] | [5] | [6] | [7] | [8] | [9] | [10] | [11] | [12] | [13] | [14] | [15]

O=c1ccc2ccccc2o1
inactive: [16] | [17] | [1] | [3] | [18] | [4] | [5] | [6] | [7] | [8] | [9] | [10] | [11] | [12] | [13]

CC(O)CO (configuration not stated)
inactive: [1] | [2] | [3] | [18] | [4] | [5] | [6] | [7] | [8] | [9] | [10] | [11] | [12] | [13] | [14] | [15]

O=C(O)c1cccc([N+](=O)[O-])c1
inactive: [16] | [17] | [1] | [6] | [7] | [8] | [9] | [10] | [11] | [12] | [13] | [14] | [15]

Cc1cc(=O)[nH]c(=S)[nH]1
inactive: [1] | [18] | [4] | [5] | [6] | [7] | [8] | [9] | [10] | [11] | [12] | [13] | [14] | [15]

CCCN(CCC)S(=O)(=O)c1ccc(C(=O)O)cc1
inactive: [16] | [17] | [1] | [19] | [4] | [5] | [6] | [7] | [8] | [9] | [10] | [11] | [12] | [13] | [14] | [15]
